Compounds without any hit were thinned out: in the full panel of roughly 83,000, 20% have a hit.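 A percent growth of 40 corresponds to 60% growth inhibition; 0 means no net growth; -100 means all cells died. Active threshold: below 10.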 Unmarked numbers belong to inactive results.
Test system: EKVX NSCLC
Assay: NCI-60 one-dose screen, 48 h (100 = growth as untreated, 0 = no growth, -100 = all killed)
Details: 10 µM unless noted

**Q.** How did the growth turn out when `COC(=O)C(Cc1ccccc1)NS(=O)(=O)/N=C1\NC(=O)NC1=C(Cl)Cl` (configuration not stated) was run?
**A.** 104%

**Q.** How did the growth turn out when `[Cl][Ru].c1ccc(-c2cccc(-c3ccccn3)n2)nc1.c1ccc(-c2ccnc3c2ccc2c(-c4ccccc4)ccnc23)cc1` was run?
**A.** 62.7%

**Q.** With `NS(=O)(=O)c1ccc(Nc2nc(Nc3ccccc3)nc(-n3nc(-c4ccccc4)cc3-c3ccccc3)n2)cc1` as the compound, how does the growth read?
**A.** 40.3%

**Q.** With `COc1ccccc1/C=C/C=N/NC1=NC2C(S1)N(C)C(=O)N2C` (configuration not stated) as the compound, how does the growth read?
**A.** 40.1%

**Q.** `O=C(c1ccc(O)cc1)C1[C@H](c2ccc(Cl)cc2)[C@@H](c2ccccc2)NC12C(=O)Nc1ccc(Cl)cc12` (some centres not stated) was tested. Which growth did it give?
**A.** 48.1%

**Q.** With `CC(C)Sc1nc(Nc2ccc(S(N)(=O)=O)cc2)c(C#N)c(-c2ccc(F)cc2)n1` as the compound, how does the growth read?
**A.** 50.9%

**Q.** `Nc1cc(-c2c[nH]c3ccccc23)nc2cc(-c3c[nH]c4ccccc34)nn12` was tested. Which growth did it give?
**A.** 74.5%

**Q.** For `Cc1nc2cnc(N)c(C#Cc3cncc(C(=O)Nc4ccc(Cl)c(C(F)(F)F)c4)c3)c2nc1C`, which growth is on record?
**A.** 82.4%

**Q.** For `CCN1C(=S)N(CC)C2C1N=C(SC)N2/N=C/C=C/c1ccccc1[N+](=O)[O-]` (configuration not stated), which growth is on record?
**A.** 93.6%

**Q.** How did the growth turn out when `COc1ccc(/C=N/NC(=O)c2[nH]c3ccc(Br)cc3c2-c2ccccc2)o1` was run?
**A.** 37.8%

**Q.** Which growth does the source give for `NS(=O)(=O)c1cccc(Nc2nc(SCC(=O)c3ccc([N+](=O)[O-])cc3)nc3ccccc23)c1` here?
**A.** 70.9%

**Q.** With `COc1cc(/C=C/C(=O)c2ccccc2)ccc1Oc1nc(NCCO)nc(N2CCOCC2)n1` as the compound, how does the growth read?
**A.** 95.5%

From PubChem BioAssay (NCI)
